Shown are actives, neighbours in structure and some others; about 7.4% of the full set was active somewhere.
FLuc modulator: inhibits or activates purified firefly luciferase, miR-21 counter-screen; P08659; purified FLuc, Km substrates, luminescence inhibition; Potency, µM (doses to about 57.5 µM), for inactives: top-dose activity change, negative = inhibition, hits mostly inhibitors; 6.9% of 360,000 active;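 further: plate controls were vehicle for no effect and reference inhibitor for full effect; nearly all actives have a fitted effect of over 55% in size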
Target sequence (P08659 whole entry, looked up): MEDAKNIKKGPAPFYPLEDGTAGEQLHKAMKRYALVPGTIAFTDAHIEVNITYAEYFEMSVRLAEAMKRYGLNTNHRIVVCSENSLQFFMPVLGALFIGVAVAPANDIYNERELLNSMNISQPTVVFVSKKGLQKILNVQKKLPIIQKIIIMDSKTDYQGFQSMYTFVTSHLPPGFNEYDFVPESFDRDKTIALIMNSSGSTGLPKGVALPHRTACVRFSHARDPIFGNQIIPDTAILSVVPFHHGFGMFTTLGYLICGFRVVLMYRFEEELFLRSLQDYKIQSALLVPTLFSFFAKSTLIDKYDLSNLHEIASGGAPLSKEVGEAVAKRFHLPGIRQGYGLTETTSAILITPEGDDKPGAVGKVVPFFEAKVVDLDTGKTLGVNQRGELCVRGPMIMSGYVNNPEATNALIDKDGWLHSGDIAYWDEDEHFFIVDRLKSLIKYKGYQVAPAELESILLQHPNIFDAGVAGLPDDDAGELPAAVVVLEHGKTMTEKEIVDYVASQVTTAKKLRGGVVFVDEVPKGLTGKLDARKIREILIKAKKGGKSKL
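Purified P. pyralis luciferase, 10 nM final, with Km-level 10 uM D-luciferin and 10 uM ATP in 50 mM Tris acetate pH 7.5, 10 mM Mg acetate, 0.01% Tween-20, 0.05% BSA; 6-point qHTS titration about 60 µM downward; luminescence read.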
NPC1 promoter act: activates the NPC1 promoter | Potency, µM (titrated, usually from 9.22 µM), for inactives: at the highest dose activation, hits mostly activators | 2.4% of 320,000 active | Huh7 NPC1 promoter luciferase reporter, 24 h; further: % of control where 0% means no effect; nearly all actives have a fitted effect of over 60% in size
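Huh7 cells stably carrying NPC1 promoter–luciferase, plated in Opti-MEM with 10% FBS for 2 h, were exposed to compound in DMSO for 24 h at 37 °C; luciferase reagent was added for 10 min and luminescence read.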
ELG1 genotoxic: genotoxicity induction in ELG1-luciferase HEK293T cells; 1.3% of 330,000 active; HEK293T ELG1-luciferase reporter, luminescence, 16 h; Potency, µM (highest dose often 46 µM), without a hit: at the top dose activity change, positive = activation, most hits filed as activators; further: % of control where 0% means no effect; nearly all actives have a fitted effect of over 60% in size
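Genotoxic stress is detected as increased luminescence from luciferase-tagged ELG1 in HEK293T cells, measured with ONE-Glo after a 16 hr treatment at 37 °C.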
Rab9 prom act: activators of Rab9 promoter; Potency, µM (series often up to 9.22 µM), without a hit: top-dose activation, negative = inhibition, hits mostly activators; Huh7 Rab9 promoter-luciferase reporter, luminescence, 24 h; 2.8% of 320,000 active; AID 485297; further: % of control where 0% means no effect; nearly all actives have a fitted effect of over 60% in size
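Cell-based reporter: Huh7 stable for Rab9 promoter-driven luciferase, plated in reduced-serum medium with 10% FBS at 1500 cells/well, compound-treated 24 h at 37 °C, luminescence read after 10 min reagent.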
p53 reactivator: restores transcriptional activity of mutant p53; Potency, µM (titrated, usually from 92.2 µM), for inactives: at the highest dose activity change, positive = activation, most hits filed as activators; 0.063% of 320,000 active; H1299 p53-A138V BP100-luciferase reporter, luminescence, 24 h; further: % of control where 0% means no effect; nearly all actives have a fitted effect of over 45% in size
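H1299 (p53-null), stable ts p53-A138V + BP100-Luc; 1000 cells/well, Opti-MEM/10% FBS; cpd 4 pt, 1:5; 24 h, 37 deg C, 5% CO2; detection reagent 10 min RT; luminescence.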
SMN2 splice enh: SMN2 splice variant enhancement | Potency, µM (doses to about 46.1 µM), for the others: at the top dose activity change, positive = activation, usual class: activators | 2.8% of 210,000 active | HEK293 SMN2-luciferase splicing reporter, luminescence, 30-36 h | AID 1458; further: % of control where 0% means no effect; nearly all actives have a fitted effect of over 55% in size
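qHTS luciferase splicing reporter: luminescence rises when SMN2 exon 7 is included in transfected HEK293 cells. Compound exposure lasted 30-36 h at 37C, with 4.5 mM final sodium butyrate as control, followed by a ONE-Glo read.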
* hit, by the source's call; u = inconclusive; x = no result shown; [ ] = remark or other dose. The call rests on the fitted dose curve; in most records, active means well fitted curve in the direction sought with a large enough effect; inconclusive means small, poorly fitted or top-dose-only effect, or another doubt; inactive means no such curve, though single readings can be large; an effect the other way counts as inactive or inconclusive. Potency means the concentration at half of the fitted maximal effect.

SMILES	FLuc modulator	NPC1 promoter act	ELG1 genotoxic	Rab9 prom act	p53 reactivator	SMN2 splice enh
C(=N\Nc1nc2ccccc2[nH]1)/c1cccc2cccnc12	0.426µM*	25.7%	u	-15.1%	u	x
COc1ccc(C(=O)COC(=O)c2ccc(N(C)C)cc2)cc1	1.2%	20.7%	-1.5%	u	-0.2%	5.3%
CCN(CC)c1ccc(NC(=O)C(Cc2ccccc2)NS(=O)(=O)c2ccc(Br)s2)c(C)c1 (stereo not given)	u	x	x	x	x	-7.3%
O=C1NC(=S)N/C1=C/c1cccc([N+](=O)[O-])c1	4.1%	6.1%	9.1%	12.0%	-1.1%	8.7%
O=C(OCc1ccccc1)/C(=C(\O)c1ccccc1Br)c1ccc(-c2ccccc2)cn1	-3.4%	0.6%	5.9%	1.0%	-1.3%	x
O=C(Nc1ccc(N2CCN(c3ccc(F)cc3)CC2)c(C(=O)O)c1)c1ccccc1F	-2.6%	x	x	x	x	x
COC(=O)[C@@]1(C)C=C[C@@H](Cc2ccccc2)N1C(=O)c1ccccc1	x	x	x	x	x	-8.2%
CNc1cnn(-c2ccc(C)cc2)c(=O)c1Sc1ccc(C)cc1	-1.2%	0.3%	2.3%	1.3%	1.8%	7.9%
O=C(O)c1cccc(NC(=O)c2ccc(N3C(=O)c4ccc(C(=O)Nc5cccc(C(=O)O)c5)cc4C3=O)cc2)c1	26.9µM*	16.8%	-0.3%	u	5.8%	x
COc1cccc(CNC(=O)Cn2ncn3nc(-c4cccs4)cc3c2=O)c1	1.2%	x	x	x	x	x
Cc1ccc(C(=O)COC(=O)C(C)N2C(=O)C3C4C=CC(C4)C3C2=O)cc1C (stereo not given)	13.5µM*	-3.5%	2.3%	-0.5%	4.0%	x
Cc1cc(Cl)ccc1OCC(=O)N1CCCCC1	16.9µM*	u	20.6µM*	27.6%	u	u
CCCCOc1nnc(-c2ccc(OCC)cc2)c2ccccc12	u	x	x	x	x	1.4%
CCCc1ccc(-c2cc(C(=O)N/N=C/c3ccc([N+](=O)[O-])o3)c3ccccc3n2)cc1	0.151µM*	9.0%	u	u	u	4.4%
COc1cccc(Nc2nc(-c3ccc4c(c3)OCCO4)cs2)c1	3.38µM*	u	u	3.16µM*	u	14.1µM*
C[n+]1c(/C=C/c2ccc3c(c2)OCO3)ccc2ccccc21	10.7µM*	7.9%	u	14.9%	u	-95.0%
COc1ccc2cc(C(=O)NCc3ccco3)c(=O)oc2c1	6.01µM*	u	5.8µM*	u	u	26.8%
Cc1c(C)c(C)c(C(=O)c2ccc(NC(=O)c3ccccc3C(=O)O)cc2)c(C)c1C	-1.4%	-4.8%	1.1%	-2.7%	-2.9%	x
COc1ccccc1NC(=S)NC(=O)CC(C)C	15.1µM*	7.0%	0.9%	-0.8%	6.9%	-5.7%
CCOc1ccc2nc(NC(=O)c3cccc(-c4cc5ccccc5oc4=O)c3)sc2c1	-16.0%	22.5%	12.8%	-1.4%	21.0%	-14.4%[1.84 µM]
COc1cccc2oc(-c3ccco3)cc(=O)c12	15.1µM*	u	u	u	u	15.8µM*
CCOc1ccc(S(=O)(=O)N2CCC(C(=O)OC(C)C(=O)N3CCOCC3)CC2)cc1 (stereo not given)	-1.1%	-4.1%	5.3%	1.0%	-1.5%	x
CCCn1c(C)nc2c(N(C)CCN(C)C)nc(C)nc21	x	x	x	x	x	-0.8%
CS(=O)(=O)c1ccc2nc(NC(=O)c3cc([N+](=O)[O-])cc([N+](=O)[O-])c3)sc2c1	u	12.2%	-2.4%	2.0%	x	x
CC1CCN(c2nc3ccc(C(=O)N4CCN(Cc5ccccc5)CC4)cc3s2)CC1	16.9µM*	15.8%	u	24.6%	u	-57.3%
SMILES	FLuc modulator	NPC1 promoter act	ELG1 genotoxic	Rab9 prom act	p53 reactivator	SMN2 splice enh
COc1ccc(N=CC2=C(O)c3ccccc3C2=O)c(OC)c1	0.0757µM*	u	0.0651µM*	0.708µM*	6.0%	-60.3%
CCOC(=O)N1CCN(C(=O)c2ccc3c(c2)N=C(C)c2cc(Cl)ccc2S3)CC1	1.7%	-1.4%	-8.5%	-1.7%	-3.9%	x
CC(=O)Oc1ccc2nc(/C=C/c3ccccc3)oc(=O)c2c1	1.07µM*	-5.0%	2.8%	3.7%	x	x
COc1ccc(Cn2c(C(=O)O)c(CNCCc3cc(OC)ccc3OC)c3ccc(C)cc32)cc1	6.3%	x	x	x	x	x
Cc1cc(C)c(C#N)c(SCc2ccccc2[N+](=O)[O-])n1	-12.7%	-1.1%	1.4%	-0.3%	-3.4%	-21.7%
Cc1ccc(-c2cc(C(=O)NCC3CCCO3)c3ccccc3n2)cc1C (stereo not given)	6.75µM*	5.9%	-5.7%	2.7%	2.8%	15.6%

Source: PubChem BioAssay (National Center for Advancing Translational Sciences (NCATS))
